Among all 16,000 compounds or so, about 5,800 (36%) were called active. About 23% were inconclusive and are not listed. The list shows a part of the results. A number with no mark means an inactive call. The call rests on the fitted dose curve; in most records, active means well fitted curve in the direction sought with a large enough effect; inconclusive means small, poorly fitted or top-dose-only effect, or effect the other way; inactive means no such curve, though single readings can be large or run the other way.
Target: Cytochrome P450 2C19 (Homo sapiens) (UniProt P33261)
Experiment: Cytochrome panel assay with activity outcomes
Settings: recombinant CYP, pro-luciferin dealkylation, luminescence, p450-cyp2c19; series mostly up to 57.1 µM; activity, negative = inhibition: at the top concentration
On the % scale 0 is the no-effect control and ±100 the full control effect.

Cytochrome P450 2C19 (Homo sapiens), sequence (P33261 whole entry, looked up): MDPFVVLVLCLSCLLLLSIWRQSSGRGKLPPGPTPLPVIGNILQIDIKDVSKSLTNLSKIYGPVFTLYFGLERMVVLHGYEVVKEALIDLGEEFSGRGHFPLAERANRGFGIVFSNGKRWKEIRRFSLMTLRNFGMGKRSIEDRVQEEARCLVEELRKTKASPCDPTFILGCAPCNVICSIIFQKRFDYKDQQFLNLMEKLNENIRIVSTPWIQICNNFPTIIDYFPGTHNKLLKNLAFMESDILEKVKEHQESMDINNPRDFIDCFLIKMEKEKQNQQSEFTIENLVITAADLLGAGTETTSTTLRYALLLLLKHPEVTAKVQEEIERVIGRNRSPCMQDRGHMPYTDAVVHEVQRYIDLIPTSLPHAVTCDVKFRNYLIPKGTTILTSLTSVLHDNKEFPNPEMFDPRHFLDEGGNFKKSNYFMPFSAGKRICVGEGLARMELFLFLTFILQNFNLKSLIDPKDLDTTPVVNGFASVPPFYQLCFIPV

Structure (SMILES) | activity, negative = inhibition | AC50
CC(C)(C)c1ccc(CN(Cc2ccco2)Cc2nnnn2C2CCCC2)cc1 | – | 2.24 µM (active)
N#Cc1c2c(c(-n3cnc4ccccc43)n3c1nc1ccccc13)CCC2 | -23.5% | –
CC(=O)Nc1ccc(NC(=O)CSc2nnc(-c3ccccc3)n2Cc2ccc3c(c2)OCO3)cc1 | – | 3.55 µM (active)
C=CCn1cc(/C=N\NC(=O)c2cc3c(ccc4ccccc43)o2)c2ccccc21 | – | 4.47 µM (active)
O=C(Nc1nc2ccccc2n1Cc1ccccc1)c1ccc(COc2ccccc2[N+](=O)[O-])o1 | – | 1.26 µM (active)
C[C@@H]1/C=C\CC(=O)OC[C@H](C)C(=O)N2CCC[C@@H]2C(=O)OC1 | 72.6% [at 11.4 µM] | –
C=CCN1CCc2c(cc(O)c(O)c2Br)[C@H](c2ccccc2)C1 | -43.7% | –
COc1cccc(Cn2c(=O)c(-c3ccccc3)nc3cnc(N(C)C)nc32)c1 | -36% | –
O=C(O)[C@H](CCc1ccccn1)c1ccccc1 | 9.85% [at 11.4 µM] | –
COc1ccc(NC(=O)C2(c3ccc(NC(=O)c4ccc(OC(C)=O)cc4)cc3)CCCC2)cc1 | 0.405% | –
Brc1ccc(/C=C/C=N/Nc2nc3ccccc3s2)cc1 | – | 3.55 µM (active)
Cc1ccc(Oc2ccccc2/C=C2\SC(=O)N(C)C2=O)cc1 | – | 6.31 µM (active)
Cc1ccc(NC(=O)CC2CS(=O)(=O)CC2CC(=O)Nc2ccc(C)c(C)c2)cc1C (stereo not drawn) | 0.0954% | –
O=C(O)[C@@H](O)[C@@H](O)[C@@H](O[C@H]1O[C@@H](CO)[C@@H](O)[C@@H](O)[C@@H]1O)[C@@H](O)CO | 12.8% [at 25.6 µM] | –
CCOc1cc(/C=N/n2cnnc2)c(Br)cc1O | – | 10 µM (active)
Cc1ccc(C)c(-n2c(Cc3cc(=O)[nH]c(=O)[nH]3)nnc2SCC(=O)NCC2CCCO2)c1 (stereo not drawn) | -5.1% | –
CC(=O)OC[C@@H]1O[C@H](CCO/N=C\[C@@H](C)[C@H](OCc2ccccc2)C(C)C)C=C[C@@H]1OC(C)=O | -11.7% [at 11.4 µM] | –
N#Cc1cccc(-c2cncnc2NCc2cccnc2)c1 | – | 3.98 µM (active)
O=C(C(NS(=O)(=O)c1cccs1)c1ccccc1)N1CCN(c2ccccc2)CC1 (stereo not drawn) | – | 1.41 µM (active)
O=C(c1cnccn1)N1CCC2(CC1)CN(c1ccccn1)C2 | -19.8% | –
CN1CCN(c2ncc3nc(-c4ccccc4)c(=O)n(Cc4cccs4)c3n2)CC1 | -25.6% | –
CCCc1cc2c(n1CCc1ccc(Cl)cc1)C(C)C1CN(C(=O)c3ccccc3)C(C)(C(=O)OC)C21 (stereo not drawn) | – | 6.31 µM (active)

Structure (SMILES) | activity, negative = inhibition | AC50
C=C(NC(=O)C(=C)NC(=O)c1csc(C2=N[C@@H]3c4csc(n4)[C@@H]4NC(=O)c5csc(n5)[C@@H]([C@](C)(O)[C@H](C)O)NC(=O)[C@@H]5CSC(=N5)/C(=C/C)NC(=O)[C@@H]([C@H](C)O)NC(=O)c5csc(n5)[C@]3(CC2)NC(=O)[C@@H](C)NC(=O)C(=C)NC(=O)[C@@H](C)NC(=O)[C@@H]([C@@H](C)CC)N[C@H]2C=Cc3c([C@H](C)O)cc(nc3[C@@H]2O)C(=O)O[C@H]4C)n1)C(N)=O | 15.8% [at 25.6 µM] | –
O=C(NCC1COc2ccccc2O1)C1CCN(S(=O)(=O)c2cccc3nsnc23)CC1 (stereo not drawn) | – | 14.1 µM (active)
Clc1ccc(CSc2nccn2Cc2ccccc2)cc1 | – | 0.224 µM (active)
Cc1nnsc1SC(C)C(=O)O (stereo not drawn) | -14.3% | –
Clc1ccc(COc2ccccn2)cc1Cl | – | 2.24 µM (active)
O=C(CSc1nnnn1C1CCCC1)Nc1ccc(F)cc1 | – | 2 µM (active)
CCOC(=O)c1nnn(-c2nonc2N)c1-c1ccc(C)cc1 | – | 1.58 µM (active)
[O-][N+]1(CC[N+]2([O-])CCCCC2)CCCCC1 | 25.1% [at 11.4 µM] | –
CCOC(=O)N1CCN(C(=O)CNCc2cccs2)CC1 | -4.3% | –
CCCCN1C(=O)CN(CCc2ccccc2)C(=O)C1c1ccc(OC)cc1 (stereo not drawn) | – | 7.08 µM (active)
CCn1cc(C(=O)N/N=C(/C)c2ccc(F)cc2)c(=O)c2cc(F)c(N3CCCC3)cc21 | – | 4.47 µM (active)
CCCCOc1ccc(CNn2c(C)nc3ccccc3c2=O)cc1 | – | 0.112 µM (active)
COc1cccc(Nc2ncc3nc(C)c(=O)n(C4CC4)c3n2)c1 | -10.3% | –
Cc1c(Cl)cnc(NC(=O)COC(=O)CCS(=O)(=O)c2ccccc2)c1Cl | – | 20 µM (active)
COc1ccc2c(Cl)c(-c3nnco3)sc2c1 | – | 7.94 µM (active)
COc1cc(C(=O)NC(=S)Nc2ccc(Cl)c(C(=O)O)c2)cc(OC)c1OC | -6.67% | –
CC(C)=NOCc1ccc(-c2cc(-c3ccccc3)no2)cc1 | -13.3% [at 11.4 µM] | –
O=c1oc2c(CN3CCOCC3)c(O)ccc2c2ccccc12 | – | 14.1 µM (active)
CCc1cc2c(nc1CC)CCN(CC/C(C)=N/OC[C@@H](O)COCc1ccco1)C2 | -17.2% [at 11.4 µM] | –
Cc1nc2c(c(-c3ccccc3)c1C#N)C(=O)c1ccccc1-2 | – | 1 µM (active)
N=C(N)c1ccc(N=Nc2c(O)ccc3c2[nH]c2ccccc23)cc1 | – | 1.26 µM (active)
CC(c1ccccc1C(O)c1ccccc1)N(C)C (stereo not drawn) | -16.6% | –

Structure (SMILES) | activity, negative = inhibition | AC50
CCOc1ccc(C(=O)CCC(=O)O)cc1 | – | inactive
CCN1/C(=C/c2ccc3cccc(C)c3[n+]2CC)Sc2ccccc21 | -0.21% | –
CC(C)(C)c1onc(OCP(=O)(O)O)c1C[C@@H](N)C(=O)O | -1.17% | –
CC(=O)N1CCN(c2ccccc2NC(=O)COc2ccc(Br)cc2)CC1 | – | 14.1 µM (active)
O=C(O)CCC(=O)N1CCN(c2ccccn2)CC1 | -10.9% | –
CCCCNc1cc(=O)oc2ccccc12 | – | 25.1 µM (active)
CN(C)c1ccc(-c2nc(Nc3ccncc3)c3ccccc3n2)cc1 | – | 10 µM (active)
C/C(=N\NC(=O)c1[nH]c2c([N+](=O)[O-])cc(C)cc2c1-c1ccccc1)c1cccnc1 | – | 4.47 µM (active)
O=C(CCn1c(=S)[nH]c2ccccc2c1=O)NCCCN1CCOCC1 | -13.4% | –
N=C(N)SCCc1ccc(CCSC(=N)N)cc1 | -4% | –
COC(=O)C1=C(C)NC2=C(C(=O)CCC2)C1c1cn(Cc2ccc(Cl)cc2Cl)nc1-c1ccccc1 (stereo not drawn) | – | 2.24 µM (active)
O=S(=O)(c1ccccc1)N1CCC2(CCN(Cc3ccccc3)CC2)CC1 | – | inactive
CC1(C)CC(=O)c2cnc(N)nc2C1 | -28.8% | –
Cc1nn2c(C)nc3sc4c(c3c2nc1=O)CC(C)(C)OC4 | -20.1% | –
Cc1cc(NC(=O)COc2ccc(Cl)cc2Cl)n(-c2ccccc2)n1 | – | 1.12 µM (active)
CCOC(=O)C(CC)(CC)C(=O)/C=C/c1ccc(Br)cc1 | – | 2.82 µM (active)
Cc1cnc(CNc2ncncc2-c2cccc(C#N)c2)cn1 | 19.9% | –
COc1ccc2[nH]cc(CCNc3ncncc3-c3ccc(C(=O)N(C)C)cc3)c2c1 | – | 10 µM (active)
NC(N)=N/N=C\c1ccc(C2CCNCC2)cc1 | 23.7% [at 11.4 µM] | –
COc1ccccc1N1CCN(c2nc(-c3ccccc3)cc(C(F)(F)F)n2)CC1 | – | 1 µM (active)
COc1ccc(-n2c(-c3cnccn3)n[nH]c2=S)cc1 | -4.23% | –
CC1=C(C(=O)OCc2ccccc2)C(c2ccc([N+](=O)[O-])cc2)NC(=O)N1CCCCCC(=O)O (stereo not drawn) | -36% | –

Structure (SMILES) | activity, negative = inhibition | AC50
Cc1ccc(S(=O)(=O)NC(=O)NN2C[C@H]3CCC[C@@H]3C2)cc1 | -36.1% [at 25.6 µM] | –
Cc1ccccc1OCC(=O)N/N=C1\CCOc2c(C)cccc21 | -3.29% | –
CNC(=O)NC(=S)NC(=O)c1ccc(OC)cc1 | – | 14.1 µM (active)
Cc1ccc(CNC(=O)C2CC(c3ccccc3[N+](=O)[O-])=NO2)o1 (stereo not drawn) | – | 7.94 µM (active)
COc1ccc(-n2c(=O)c(-c3ccc(F)cc3)nc3cnc(OC)nc32)cc1 | -29% | –
Cc1cc(C)c(NC(=O)C(C)Sc2nnc(-c3ccco3)n2-c2ccccc2)c(C)c1 (stereo not drawn) | – | 1.78 µM (active)
O=c1[nH]n(-c2cccc3cccnc23)c(=O)c2ccccc12 | – | 11.2 µM (active)
O=C(O)c1ccc(CSc2nc3ccccc3o2)cc1 | – | 35.5 µM (active)
NC(=NCc1ccc(Cl)c(Cl)c1)NC(=O)c1nc(Cl)c(N)nc1N | -23% | –
Cn1c(=O)n(-c2ccc(Cl)cc2)c(=O)c2c3c(sc21)COC(C)(C)C3 | – | 20 µM (active)
COc1ccc2cc3cc(C(=O)NCc4ccc5c(c4)OCO5)oc3nc2c1 | – | 10 µM (active)
Cc1cccc(-n2ncc3c(Nc4c(C)n(C)n(-c5ccccc5)c4=O)ncnc32)c1 | 39.7% | –
O=S(=O)(Nc1ccc2c(c1)OCCO2)c1cccc2cccnc12 | – | 3.55 µM (active)
Cc1[nH]n(C(C)(C)C)c(=O)c1Sc1ccc(Cl)cc1 | – | 3.98 µM (active)
CCCS(=O)(=O)N1CCCC(C(=O)NCCN2CCOCC2)C1 (stereo not drawn) | 14.8% | –
COC(=O)C1=C(C)NC(=O)NC1c1ccsc1 (stereo not drawn) | – | inactive
CCNc1ncc2ncc(=O)n(C3CC3)c2n1 | -16.6% | –
CC(C)OC(=O)c1nnn(-c2nonc2N)c1CSc1ccccn1 | – | 0.251 µM (active)
Cc1nn(C(=O)c2cccnc2)c(C)c1Sc1ccc(Br)cc1 | – | 0.631 µM (active)
COCC(=O)N1CCC[C@@]2(CCN(Cc3ccccc3OC)C2)C1 | 17.9% | –
CC[C@H]1CN(C)[C@H]2Cc3c([nH]c4ccccc34)C(=O)C[C@H]1[C@H]2C(=O)OC | 22.2% [at 11.4 µM] | –
CO[C@@H]1COC(=O)[C@H](CCSC)NC(=O)C/C=C\[C@@H](C)COC(=O)[C@@H]2CCCN2C(=O)C/C=C\[C@H]1C | 43.9% [at 11.4 µM] | –

Structure (SMILES) | activity, negative = inhibition | AC50
O=C(c1cccc(F)c1)N1CCC2(CC1)CCN(c1cccc(-c3ccccc3)c1)CC2 | -26.8% | –
CCCc1nnc(NC(=O)CCC(=O)N2CCN(c3ccccn3)CC2)s1 | -12.7% | –
Cc1cnc(CNc2ncncc2-c2ccc3c(c2)OCO3)cn1 | -31.6% | –
Cn1cccc1C(=O)N1CCC2(CC1)CCN(c1ccc(-c3ccccc3)cc1)CC2 | 9.67% | –
O=C(c1cnccn1)N1CCC2(CC1)CCN(c1ncccn1)CC2 | -1.14% | –
O=C(Cn1c(C(F)(F)F)nc2ccccc21)c1ccc(F)cc1 | – | 1.58 µM (active)
NC(=O)CNCCC(c1ccccc1)c1ccccc1 | 8.34% | –
COc1ccc(OC)c(Nc2nc(-c3sc(NC(=O)c4ccccc4)nc3C)cs2)c1 | – | 6.31 µM (active)
CCOc1cc(/C=N/O)cc(Cl)c1OC | – | 20 µM (active)
COc1cc(-c2nc3ccccn3c2/N=C/c2ccccc2)ccc1O | – | 10 µM (active)
Cc1nn(-c2ccccc2)c(Cl)c1/C=N/NC(=O)c1ccco1 | – | 15.8 µM (active)
COC(=O)C(Cc1ccc(OC(=O)c2ccc(C(F)(F)F)cc2)cc1)N1Cc2ccccc2C1=O (stereo not drawn) | – | 14.1 µM (active)
O=C(NCCN1CCOCC1)c1nn2c(c1Cl)NC(c1ccccc1)CC2C(F)(F)F (stereo not drawn) | -27.1% | –
FC(F)(F)c1nc(-c2ccncc2)ncc1-c1nnnn1-c1ccccc1 | – | 0.0224 µM (active)
CCCC(=O)Nc1nnc(CCN2CCCCC2)s1 | -9.25% | –
CCCNc1c(F)c(F)c2c(C)c3ccccc3nc2c1F | – | 10 µM (active)
CC(=O)OC[C@@H]1O[C@@H](O/N=C2/C[C@@H](O)[C@@H](O)[C@@H]3[C@H]4C(=O)N(c5ccc(F)cc5F)C(=O)[C@@H]4CC[C@H]23)[C@H](OC(C)=O)[C@H](OC(C)=O)[C@@H]1OC(C)=O | -9.07% [at 11.4 µM] | –
C=CCn1c(C(C)NC(=O)c2ccccc2)n[nH]c1=S (stereo not drawn) | – | 5.01 µM (active)
O=C(c1sc2ccccc2c1Cl)N(Cc1ccccc1)C1CCS(=O)(=O)C1 (stereo not drawn) | – | 3.16 µM (active)
CN(C(=O)C(Cl)Cl)c1ccc(OC(=O)c2ccco2)cc1 | -12.6% [at 25.6 µM] | –
